According to PubChem BioAssay AID651821 (The Scripps Research Institute Molecular Screening Center, 2012):
Several values for one entry are separate records, joined by “and”; a condition that tells them apart may be missing. Equal entries are not always repeated. Hit rate of the full screen: of about 370,000 compounds, about 4,700 (1.3%) were called active. The sample holds actives, similar compounds and a random draw of the others, so the mix is not that of the screen.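 How the source made its calls: active means inhibition above the plate cutoff, the mean of all test compounds on that plate plus 3 SD (cut at about 35% in these data); inactive means the rest.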 Some structures have more than one record in an assay (separate samples or runs), and their calls can disagree.

Experiment: binders of r(CAG) RNA repeats, primary screen, biochemical, fluorescence (AID 651821);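 further: 0% = DMSO alone and 100% = 100 µM mitoxantrone as full dye displacement; higher means more dye released from RNA so lower well fluorescence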
Conditions: r(CAG) RNA repeat, TO-PRO-1 dye displacement fluorescence; at 3 µM; stronger effect = higher value
With COc1ccc(C(CNC(=O)c2ccc(S(=O)(=O)Nc3ccccc3C)cc2)N2CCOCC2)cc1 (stereo unspecified) the inhibition was -3.71% (inactive). For CCC(C(=O)Nc1c(C)cccc1C)n1c(-c2cc(C)cs2)nc2ccccc21 (stereo unspecified), the inhibition was 2.46% (inactive). With CCOC(=O)C(=O)N(Cc1ccccc1)c1ccccc1C(=O)Nc1cc(OC)ccc1OC the inhibition was -0.13% (inactive). In the case of COc1ccccc1CCn1cnc(-c2ccccc2)c1C(C)C, the inhibition is reported as -1.16% (inactive). For O=C(Nc1cc(S(=O)(=O)Nc2ccc(Cl)cc2)ccc1O)c1ccc(F)cc1F, the inhibition was 22.4% (inactive). With Cc1ccccc1Nc1nc(N)nc(COC(=O)CCC(=O)c2ccc(F)cc2)n1 the inhibition was 0.17% (inactive). In the case of CCCCN1CCN(C(=O)c2ccc3c(c2)NC(=O)C(C)(C)O3)CC1, the inhibition is reported as -0.58% (inactive). In the case of Cc1c(NC(=O)c2cc(-c3ccc(Cl)s3)nc3ccccc23)c(=O)n(-c2ccccc2)n1C, the inhibition is reported as 7.65% (inactive). In the case of Cc1ccccc1NC(=O)COC(=O)c1ccc(Sc2ncn[nH]2)c([N+](=O)[O-])c1, the inhibition is reported as 6.52% (inactive). With COC(=O)c1sc(-c2ccc(C(C)(C)C)cc2)cc1NC(=O)/C=C/C(=O)O the inhibition was 36.6% (active). In the case of CC(=O)N1CCC(C(=O)Nc2nc(-c3ccccc3)ns2)CC1, the inhibition is reported as 6.24% (inactive). For O=C1CC(c2ccccc2)=NN1c1ccc([N+](=O)[O-])cc1, the inhibition was 45.5% (active). For COc1ccc(-c2cc(=O)oc3cc(OCC(=O)N(C)C4CCS(=O)(=O)C4)ccc23)cc1 (stereo unspecified), the inhibition was -1.96% (inactive). For C=CCN=C1NC(c2cccc(C(F)(F)F)c2)C(C(=O)OC)=C(C)N1C (stereo unspecified), the inhibition was 6.1% (inactive). For COc1cccc(Cn2cc(COC(=O)Nc3ccc(F)cc3)nn2)c1, the inhibition was 0.76% (inactive). For COc1ccc2c(C(C)c3ccc(N)cc3)cn(C)c2c1 (stereo unspecified), the inhibition was 5.87% (inactive). With NC(c1ccccc1)c1csc(NC(=O)Nc2cccc(C(F)(F)F)c2)n1 (stereo unspecified) the inhibition was 42.2% (active). For O=C(CN1C(=O)NC(Cc2c[nH]c3ccccc23)C1=O)Nc1ccccc1C(F)(F)F (stereo unspecified), the inhibition was 2.5% (inactive). With COCC(C)NC(=O)COc1nncc2ccccc12 (stereo unspecified) the inhibition was -0.71% (inactive). For Cc1ccc(SC(CC(=O)c2ccc(C(C)(C)C)cc2)C(=O)O)cc1 (stereo unspecified), the inhibition was 42.9% (active). For CC(=O)c1ccc(S(=O)(=O)NCC2CCN(C(=O)C(=O)c3cccs3)CC2)cc1, the inhibition was 2.35% (inactive). In the case of CCC(=O)Nc1ccc2c(c1)C(=O)N(C)[C@H]1CC[C@H](CC(=O)NCCOC)O[C@@H]1CO2, the inhibition is reported as -0.44% (inactive). With CCN(CC)S(=O)(=O)c1ccc(Cl)c(C(=O)NC(C)C(c2cccs2)N2CCCC2)c1 (stereo unspecified) the inhibition was -3.47% (inactive). In the case of Cc1cc(NS(=O)(=O)c2ccccc2)no1, the inhibition is reported as -0.66% (inactive). For O=C(NNc1c2ccccc2nc2ccccc12)c1cc2ccccc2cc1O, the inhibition was 49.2% (active). For O=C(Nc1ccc(S(=O)(=O)Nc2ncccn2)cc1)c1cncc(Br)c1, the inhibition was -0.76% (inactive). For O=C(O)c1ccc(/C=C2\SC(=S)N(NC(=O)c3ccc(Br)cc3)C2=O)cc1, the inhibition was 34.9% (active). With COc1ccc(CCNS(=O)(=O)c2ccc(Cl)s2)cc1OC the inhibition was -4.15% (inactive). In the case of Cc1ccc([C@@H]2CC(=O)[C@@H]3CN(S(=O)(=O)c4ccc(C)cc4)[C@H](c4ccccc4F)C[C@@H]3N2S(=O)(=O)c2ccc(Cl)cc2)cc1, the inhibition is reported as 9.69% (inactive). In the case of O=C(c1cn(-c2ccccc2)nc1-c1cccnc1)N1CCN(S(=O)(=O)c2ccccc2F)CC1, the inhibition is reported as 3.83% (inactive). With CCOC(=O)C1(Cc2ccccc2)CCN(Cc2cn(C(C)=O)c3ccccc23)CC1 the inhibition was -1.49% (inactive). For COc1ccccc1-n1c(SCC(=O)O)nc2sc3c(c2c1=O)CCC3, the inhibition was 5.16% (inactive). In the case of C=CCN1[C@@H](Cc2ccccc2)COc2cccc(N3CCSCC3)c2S1(=O)=O, the inhibition is reported as 5.53% (inactive). With Cc1noc(NS(=O)(=O)c2ccc(NC(=O)c3oc4ccc(F)cc4c3C)cc2)c1C the inhibition was 75.7% (active). For O=C(Nc1ccc2ccccc2c1)Nc1ccc2snnc2c1, the inhibition was 47.6% (active). In the case of Cc1nnc(SCC(=O)NCc2cccs2)[nH]c1=O, the inhibition is reported as 1.73% (inactive). In the case of CCOc1c(Br)cc(/C=C2\C(=O)N(CCC#N)N=C2C)cc1OC, the inhibition is reported as 16.2% (inactive). In the case of COC(=O)c1c(NC(=O)CSc2nncs2)sc2c1CCCCC2, the inhibition is reported as 0.27% (inactive). With CC(C)c1ccc(N2CC(C(=O)Nc3nccs3)CC2=O)cc1 (stereo unspecified) the inhibition was 0.86% (inactive). For CCn1cc(CN2CCCC(CNS(=O)(=O)Cc3ccccc3)C2)cn1 (stereo unspecified), the inhibition was 0.88% (inactive). In the case of COCCNC(=O)c1ccc2nc(Cc3ccc(OC)c(OC)c3)oc2c1, the inhibition is reported as -4.89% (inactive). For Cc1cc(=O)[nH]c(SCC(=O)Nc2ccc(F)cc2F)n1, the inhibition was 7.71% (inactive). With O=C(CCCCCN1C(=O)C2C3C=CC(C3)C2C1=O)Nc1ccccc1 (stereo unspecified) the inhibition was -0.35% (inactive). In the case of CCOc1ncccc1C(=O)Nc1ccc(S(=O)(=O)Nc2nc(C)cc(C)n2)cc1, the inhibition is reported as 16.8% (inactive). In the case of CC1(OC(=O)C2CCCC2)C(=O)C=C2C=C(c3ccc(C#N)cc3)OC=C2C1=O (stereo unspecified), the inhibition is reported as 50.7% (active). In the case of CCCc1cc(=O)[nH]c(SCC(=O)Nc2ccc(S(=O)(=O)N3CCCC3)cc2)n1, the inhibition is reported as 15.7% (inactive). With COc1ccc(CN2C(=O)C(C)S/C2=N/N=C/c2ccco2)cc1 (stereo unspecified) the inhibition was 0.84% (inactive). With CN[C@H]1C[C@H]2c3[nH]c4c(-c5ccccc5)cccc4c3CCN2C(=O)[C@H]1[C@H](C)O the inhibition was 1.12% (inactive). In the case of CCCCNC(=O)C[C@@H]1C(=O)N(CCc2ccc(Cl)cc2)C2=CCCC[C@]21C(=O)OCC, the inhibition is reported as 0.46% (inactive). With CN(C)c1ccc(NC(=O)NC2CCCCN(Cc3ccc(Cl)cc3)C2=O)cc1 (stereo unspecified) the inhibition was 5.29% (inactive). In the case of N#Cc1c(-c2ccccc2)cc(-c2ccccc2)nc1SCC(=O)O, the inhibition is reported as 55% (active). In the case of COc1ccc(NC(=O)CSc2nnnn2-c2cccc(OC)c2)cc1, the inhibition is reported as 1.33% (inactive). With CCOC(=O)c1oc2c(CN3CCN(C)CC3)c(O)ccc2c(=O)c1-c1ccc(Br)cc1 the inhibition was -3.79% (inactive). In the case of Cc1cccc(C)c1NC(=O)C(c1cccc2ccccc12)n1c(=O)c(-c2ccco2)nc2ccccc21 (stereo unspecified), the inhibition is reported as 43.8% (active). For Cc1ccc(SC(C)C(=O)NCc2ccc(F)cc2)cc1 (stereo unspecified), the inhibition was -0.76% (inactive). With CO/N=C(\C(=O)N[C@@H]1C(=O)N2C(C(=O)O)=C(COC(C)=O)CS[C@H]12)c1csc(N)n1 (stereo in doubt) the inhibition was 31% (inactive) and 22.6% (inactive) and 37.5% (active). With COCCNC(=S)Nc1cc(S(=O)(=O)N2CCOCC2)ccc1N1CCCCC1 the inhibition was 1.62% (inactive). With O=C(COC(=O)c1ccc(Oc2ccccc2)cc1)Nc1nnc(-c2ccccc2)o1 the inhibition was 39.7% (active). In the case of Cc1ccc(S(=O)(=O)NC(=O)COc2ccccc2C)cc1, the inhibition is reported as 1.07% (inactive). For C=C(C)C#CC(Cc1ccccc1)N(CC1CC1)/C(N)=N/C(=O)OCc1ccccc1 (stereo unspecified), the inhibition was 0.56% (inactive). With CCCN1C(=O)c2[nH]nc(-c3ccccc3)c2C1c1ccccc1 (stereo unspecified) the inhibition was 0.38% (inactive). For COc1cccc(CNC(=O)[C@H]2CCCN2C(=O)[C@H]2CCCN2C(=O)c2ccc(F)cc2)c1, the inhibition was 0.66% (inactive). In the case of CC1CCN(c2ccc(C(=O)O)cc2NS(=O)(=O)c2ccc(Br)s2)CC1, the inhibition is reported as 33% (inactive). For CNC(=O)COc1ccc(S(=O)(=O)Nc2ccccc2)cc1, the inhibition was 0.86% (inactive). With Cc1ccc(S(=O)(=O)N2[C@@H](c3cccc4ccccc34)C(C(=O)O)=C[C@H]2C(C)(C)C)cc1 the inhibition was 50.6% (active). With OC(c1ccccc1)(c1ccccc1)C1CCN(CCCOc2ccc(-c3ccsc3)cc2)CC1 the inhibition was 9.5% (inactive). In the case of Cc1cc(C)c(C#N)c(SCc2[nH]nc3c2C(c2ccccc2)C(C#N)=C(N)O3)n1 (stereo unspecified), the inhibition is reported as 38.2% (active). For CCC(NC(=O)C1C2C=CC3(CN(Cc4ccccc4)C(=O)C13)O2)c1ccccc1 (stereo unspecified), the inhibition was 0.21% (inactive). In the case of COc1ccc(OC)c(-n2cc3c(=O)n(C)c(=O)n(C)c3c2)c1, the inhibition is reported as 2.65% (inactive). With CCCCOCCCNC(=O)C[C@H]1C[C@@]2(C(=O)OC)C(=C[C@H](COCc3ccccc3)O[C@@H]2C)N(Cc2cccc3ccccc23)C1=O the inhibition was 4.81% (inactive). For C[C@H]1CN([C@@H](C)CO)C(=O)CCCn2nncc2CO[C@@H]1CN(C)Cc1ccc(Oc2ccccc2)cc1, the inhibition was 1.78% (inactive). With COC(=O)C[C@@H]1CC[C@@H]2[C@@H](COc3ccc(NC(=O)Nc4ccc(F)c(F)c4)cc3C(=O)N2C)O1 the inhibition was 3.67% (inactive). For Cc1ccc(Cn2cc(CN3[C@@H](CC(C)C)COc4ccc(Cl)cc4S3(=O)=O)nn2)cc1, the inhibition was 2.98% (inactive). With Cc1c(C(C)c2ccccc2O)[nH]c2ccccc12 (stereo unspecified) the inhibition was 4.84% (inactive). In the case of Cc1ccc(-n2c(SCC(=O)Nc3ccc(S(=O)(=O)Nc4nccs4)cc3)nnc2-c2ccncc2)cc1, the inhibition is reported as 67.7% (active). For N#Cc1c(-c2ccccc2)nc(SCc2cccc(C(F)(F)F)c2)[nH]c1=O, the inhibition was 91.1% (active). In the case of COc1ccc(Cn2c(O)c(/C=C3/C=CC=N3)c(=O)[nH]c2=O)cc1, the inhibition is reported as 4.64% (inactive). With N#Cc1c(-c2ccccc2)nc(SCc2ccc([N+](=O)[O-])cc2)[nH]c1=O the inhibition was 74% (active). In the case of O=C(CCS(=O)(=O)c1ccccc1)Nc1ccc(Cl)c(Cl)c1, the inhibition is reported as 5.15% (inactive). In the case of O=C(NCc1cccs1)C1CCN(S(=O)(=O)c2ccccc2[N+](=O)[O-])CC1, the inhibition is reported as 7.31% (inactive). In the case of C#CCCN([C@H](C(=O)OC)C(C)C)S(=O)(=O)c1ccc(F)cc1Br, the inhibition is reported as 2.16% (inactive).
